# Laboratory results as given in PubChem BioAssay (NCI).
# Several values for one entry are separate records, joined by “and”; a condition that tells them apart may be missing. Identical values can stand only once. About 83,000 compounds went through this panel and 20% of them were active in at least one assay; those are over-represented in the sample as a whole.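 Testing used 96-well plates and a 48-hour single-concentration exposure. Example: -40 means 40% of the starting cells died.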 Activity calls are given as the source filed them.
# Test system: RPMI-8226 leukemia
# Test: NCI-60 one-dose screen, 48 h (100 = growth as untreated, 0 = no growth, -100 = all killed)
# Details: 10 µM unless noted
# Experimental: Growth inhibition of the RPMI-8226 human tumor cell line is measured as a screen for anti-cancer activity. Cells are grown in 96 well plates and exposed to the test compound for 48 hours. Compounds are tested at a single concentration, which is 10^-5 M for most compounds. The reported endpoint is percent growth (GI% or GIPRCNT), where numbers from 0 - 100% represent growth inhibition, and numbers from -100% - 0 represent cell death. For example, a value of 40 represents 60% growth inhibition. A value of 0 means no net growth occurred over the course of the experiment. A value of -40 indicates 40% of cells at the beginning of the experiment died by the end of the experiment. A value of -100 means all cells are dead at the end of the experiment.
# NCI-60 Human Tumor Cell Lines Screen was performed using the standard one-dose NCI protocol, which is described in more detail at https://dtp.cancer.gov/discovery_development/nci-60/default.htm.
# Compounds with GIPRCNT values below 10 were considered active. Activity score was based on GIPRCNT using the following formula: […]
# Score is 0 for GIPRCNT values of 100 or above, 50 for GIPRCNT values of 0, and 100 for GIPRCNT values of -100.
row,SMILES,growth
1,O=NN1CCCCC1,114% (inactive)
2,C[C@]12CCC(=O)C[C@@H]1CC[C@@H]1[C@@H]2CC[C@]2(C)[C@@H](OC(=O)N(CCCl)N=O)CC[C@@H]12,17.4% (inactive)
3,Cc1ccc(S(=O)(=O)n2cc([C@@]3(O)C[C@H](CSC#N)OC3=O)c3ccccc32)cc1,16.3% (inactive)
4,C[C@]12CCc3sc(Nc4ccc(OC(F)(F)F)cc4)nc3C1=CC[C@@H]1[C@@H]2CC[C@]2(C)C(=O)CC[C@@H]12,2.88% (active)
5,O=C(O)c1ccc(=O)[nH]c1,103% (inactive) and 96.5% (inactive)
6,COC(=O)C1=CCCN(C)C1,106% (inactive)
7,COc1ccc(N)cc1N,90.1% (inactive)
8,CC[C@H](C)[C@H](NC(=O)[C@H]1CCCCN1C)C(=O)N(C)[C@H](C[C@@H](OC(C)=O)c1nc(C(=O)N[C@@H](Cc2ccccc2)C[C@H](C)C(=O)O)cs1)C(C)C,34.1% (inactive)
9,O=C1NC(=O)C(=C/C=C/c2ccccc2)C(=O)N1,-20.4% (active)
10,CC[CH2][Sn]([Cl])([Cl])[CH2]CC.Oc1ccccc1C=NCCN=Cc1ccccc1O,-24.1% (active) and -10.1% (active)
11,C[C@]12CC[C@H]3[C@@H](CC=C4c5nc(N)sc5CC[C@@]43C)[C@@H]1CC[C@@H]2O,103% (inactive)
12,C[Se]/C=C1/C(=O)N(c2c(Cl)cccc2Cl)c2ccccc21,2.93% (active)
13,CN1[C@@H](CC(=O)c2ccccc2)CCC[C@H]1CC(=O)c1ccccc1,120% (inactive)
14,CC1(C)N(Nc2ccccc2)C(=O)C2CCCN21 (stereo not given),13.7% (inactive)
15,CCC1(CCSC#N)C(=O)NC(=O)NC1=O,106% (inactive)
16,C[C@]12CCc3sc(Nc4ccc(O)cc4)nc3C1=CC[C@@H]1[C@@H]2CC[C@]2(C)C(=O)CC[C@@H]12,-24.5% (active)
17,O=C(O)C(Br)CBr (stereo not given),103% (inactive)
18,CCC(=O)C(CC(C)[N+](C)(C)C)(c1ccccc1)c1ccccc1 (stereo not given),109% (inactive)
19,CCC1CCC(=O)O1 (stereo not given),104% (inactive) and 114% (inactive)
20,CCCN1C(=O)NC(=O)C(CC)(N2C(=O)c3c(F)c(F)c(F)c(F)c3C2=O)C1=O (stereo not given),-30% (active)

row,SMILES,growth
1,O=C1CCCCC1CN1CCCCC1 (stereo not given),108% (inactive)
2,CCCCCCCCCCCCCCCCCCn1cc[n+](C)c1,93.8% (inactive) and 75.6% (inactive)
3,C=C1C(=O)OC2CC3(C)OC3C3OC3C3=CC(OC3=O)C12 (stereo not given),97.9% (inactive) and 38% (inactive)
4,[N-]=[N+]=CC(=O)CCC(=O)C=[N+]=[N-],119% (inactive)
5,N#CC(NC(=O)CCl)=C(Cl)Cl,-22% (active)
6,O=P(O)(Nc1ccccc1)Nc1ccccc1,91.8% (inactive)
7,CC1=C([Te]c2ccccc2)C(=O)c2ccccc2C1=O,-32.9% (active)
8,C[C@]12CC[C@@H](OC(=O)N(CCCl)N=O)C[C@@H]1CC[C@@H]1[C@@H]2CC[C@]2(C)C(=O)CC[C@@H]12,21.7% (inactive)
9,CC1(C)C=Cc2c(ccc3c2[N+]([O-])=C2C3=C[C@@]34NC(=O)[C@]5(CCCN5C3=O)C[C@@H]4C2(C)C)O1,24.6% (inactive)
10,Oc1cc(Cl)ccc1Oc1ccc(Cl)cc1Cl,9.47% (active)
11,C[C@]12CC[C@H]3[C@@H](CC=C4c5nc(-c6ccc(Br)cc6)sc5CC[C@@]43C)[C@@H]1CC[C@@H]2O,54.6% (inactive)
12,O=C(O)C1C(C(=O)O)C2(Cl)C(Cl)=C(Cl)C1(Cl)C2(Cl)Cl (stereo not given),94% (inactive) and 115% (inactive)
13,COC[C@H]1OC(=O)c2coc3c2[C@@]1(C)C1=C(C3=O)[C@@H]2CCC(=O)[C@@]2(C)C[C@H]1OC(C)=O,58.8% (inactive)
14,CC1=C(C)C(=O)O[C@@H]([C@](C)(O)[C@]2(O)CC[C@@]3(O)[C@@H]4C[C@H]5O[C@]56CC=CC(=O)[C@]6(C)[C@H]4CC[C@]23C)C1,-19.2% (active)
15,O=[N+]([O-])c1ccc(CI)cc1,53.2% (inactive)
16,O=NN(c1ccccc1)c1ccccc1,107% (inactive)
17,OCCNC1CCCCC1,108% (inactive)
18,Oc1ccc(O)c(Cl)c1,28.5% (inactive) and 91.1% (inactive)
19,Cc1ccc(P(=O)(O)O)cc1,112% (inactive)
20,COc1ccn(C)c(=O)c1C#N,102% (inactive)
